# Data taken from PubChem BioAssay AID1209 (Sanford-Burnham Center for Chemical Genomics, 2008).
# Several values for one entry are separate records, joined by “and”; a condition that tells them apart may be missing. Equal entries are not always repeated. Hit rate of the full screen: of about 190,000 compounds, about 810 (0.43%) were called active. Many of the other results were omitted from the sample, so actives are more common in it than they were. A number with no mark means an inactive call. Cut-off read from the data, not from the text of the source: active = inhibition above about 50%; inactive = the rest.
# Target: Mannose-6-phosphate isomerase (Homo sapiens) (UniProt P34949)
# Test: inhibitors of human PMI, primary screen, biochemical, fluorescence intensity, coupled assay (AID 1209);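 note: plate controls were DMSO vehicle for no effect and wells lacking substrate for full effect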
# Conditions: purified PMI enzyme, at 20 µM, hits give high values
# Chain of Mannose-6-phosphate isomerase (Homo sapiens) (P34949 whole entry, looked up): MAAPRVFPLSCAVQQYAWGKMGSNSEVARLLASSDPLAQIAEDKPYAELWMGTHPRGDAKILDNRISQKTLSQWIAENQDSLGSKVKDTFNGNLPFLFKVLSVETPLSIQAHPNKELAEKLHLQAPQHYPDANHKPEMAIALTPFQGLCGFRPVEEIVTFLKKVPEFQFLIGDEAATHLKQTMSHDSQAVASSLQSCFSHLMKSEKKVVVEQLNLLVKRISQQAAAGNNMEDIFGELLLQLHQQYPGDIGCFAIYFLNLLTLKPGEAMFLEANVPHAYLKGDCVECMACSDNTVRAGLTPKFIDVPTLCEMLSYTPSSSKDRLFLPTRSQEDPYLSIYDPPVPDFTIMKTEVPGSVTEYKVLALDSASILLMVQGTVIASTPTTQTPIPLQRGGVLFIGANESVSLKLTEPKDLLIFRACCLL
row,Structure (SMILES),inhibition
1,COc1ccc(NC(C)C(=O)N/N=C/c2cc(Br)ccc2OC)cc1 (stereo not given),11.5%
2,Cc1ccc(Cn2c(=O)sc3ccccc3c2=O)cc1,18.9%
3,O=C(COc1cccnc1[N+](=O)[O-])N1CCN(C(=O)c2ccco2)CC1,57.6% (active)
4,CCOC(=O)N1CCN(C(=O)C2CCN(S(=O)(=O)N(CC)CC)CC2)CC1,-12%
5,Oc1ccc(/C=N/N=C(c2ccccc2)c2ccccc2)c(O)c1O,67.9% (active)
6,COc1ccc(C(=O)Nc2ccc(CN3CCCCC3)cc2)cc1,3%
7,C=CCn1c(SCC(=O)N2N=C(c3ccco3)CC2c2ccco2)nnc1-c1ccncc1 (stereo not given),57.4% (active)
8,COc1cc(/C=N/Nc2ccccn2)ccc1OCC(C)C,-6.3%
9,Oc1ccc2ccccc2c1/C=N/Nc1nnc(-c2ncc[nH]2)c2ccccc12,-2.3%
10,CCOC(=O)/C(C)=C1\NC(C)(C)Cc2ccccc21,94.7% (active)
11,C(=N\n1cnnc1)/c1ccc(OCc2ccccc2)cc1,-5.7%
12,CC(SCC(=O)Nc1ccc(S(=O)(=O)N2CCCCC2)cc1)C(=O)O (stereo not given),3.5%
13,CC(C(=O)Nc1nc2ccccc2s1)n1cc([N+](=O)[O-])cn1 (stereo not given),11.5%
14,O=C(Nc1cccc(S(=O)(=O)Nc2ccc(Cl)cc2)c1)c1ccc(Cl)nc1,15.9%
15,Oc1c(CN2CCc3ccccc3C2)cc(Cl)c2cccnc12,40%
16,Cc1ccc2sc(C)[n+](CCO)c2c1,-7.8%
17,Nc1nc(-c2ccccc2)c(-c2ccccc2)s1,-1.1%
18,CCOC(=O)C1CCCN(Cc2cc(=O)oc3cc(C)ccc23)C1 (stereo not given),-10.2%
19,CCN1C(=O)S/C(=C/c2ccc(Sc3nc4ccccc4[nH]3)o2)C1=O,56.4% (active)
20,C=CCNC(=S)NNC(=O)c1ccc(=O)n(Cc2ccccc2)c1,-1.4%
21,Cc1ccc(C)c(C(=O)COC(=O)c2cc(Cl)nc3ccccc23)c1,12.6%
22,CCC(=O)c1c[nH]c(C(=O)NCCCn2ccnc2)c1,10.2%
23,COc1cccc(C2CC(=O)N3CN(c4ccccc4F)CSC3=C2C#N)c1 (stereo not given),16%
24,CCc1ccc(N2CCCn3c2nc2c3c(=O)n(CCN3CCOCC3)c(=O)n2C)cc1,-10.4%
25,CCO/C=N/c1c(C#N)c2c(c(=S)n1C)COC(C)(C)C2,5.8%

row,Structure (SMILES),inhibition
1,C=CCN1C(=O)/C(=C/c2ccc(OC(C)=O)c(OCC)c2[N+](=O)[O-])SC1=S,41.3%
2,N#CC(=C1CCCC1)c1nc(-c2cc3ccccc3oc2=O)cs1,1.4%
3,COC(=O)c1sc(=S)n(-c2cc(F)ccc2F)c1N,55.8% (active)
4,COc1cc(-c2nnco2)cc(OC)c1OC,15%
5,CCOC(=O)N1CCN(Cc2ccccn2)CC1,3.7%
6,C/C(O)=c1/ccc2cccc3nc(C)nc1c23,42.6%
7,C=CC[n+]1ccc(/C=C2\C=Cc3cc(C)ccc3N2CC)c2ccccc21,64.5% (active)
8,CCOc1ccccc1N1CSC2=C(C#N)C(c3c(OC)ccc4ccccc34)CC(=O)N2C1 (stereo not given),64.9% (active)
9,Oc1c(/C=N/Nc2cccc3cccnc23)ccc2ccccc12,-30.2%
10,COc1ccc(-c2csc(NC(=O)C3CC(=O)N(c4ccc5c(c4)OCCO5)C3)n2)cc1 (stereo not given),5.8%
11,C=CCn1c(NC(=O)c2ccc(Br)o2)c(C(=O)OCC)sc1=S,50.7% (active)
12,COc1ccc(-n2cnc3cc([N+](=O)[O-])ccc32)cc1,5.5%
13,COc1ccc2sc(/C=C/c3ccccc3O)[n+](C)c2c1,4.3%
14,CCc1ccc(NC(=S)/N=C(\N)Nc2nc(C)c3cc(CC)ccc3n2)cc1,11.4%
15,CCOC(=O)c1cnc(/N=C/N(C)C)s1,2.3%
16,CCn1c(SCC(=O)N/N=C/c2ccc(O)c(OC)c2)nc2ccccc21,61.7% (active)
17,O=S(=O)(Nc1ccc(N2CCCCC2)cc1)c1ccccc1,17%
18,CC(C)[C@H](NC(=O)c1ccccc1)C(=O)OCC(=O)N1CCN(C(=O)c2ccco2)CC1,-11.4%
19,Nn1c(COc2ccc(Cl)cc2)n[nH]c1=S,12%
20,Cc1ccc2c(c1)CCCN2C(=O)c1ccco1,0.8%
21,CCOC(=O)c1nn(-c2ccc(C)cc2)c(=O)c2c(N)scc12,39.4%
22,O=c1cc(O)nc(SCc2ccccc2)[nH]1,17.4%
23,Oc1ccccc1-c1csc(-c2ccccc2)n1,12.8%
24,CCS(=O)(=O)Nc1ccc2[nH]c(=O)[nH]c2c1,52.1% (active)
25,FC(F)(F)c1cnc(/C=C/Nc2ccccc2Cl)c(Cl)c1,12.3%

row,Structure (SMILES),inhibition
1,COC(=O)C1=C(C(=O)OC)SC2(S1)C(C(=O)OC)=C(C(=O)OC)SC1=C2c2cccc(C)c2NC1(C)C,24.5%
2,COc1ccc(/C=N\NC(=O)c2cccc([N+](=O)[O-])c2)cc1Cn1cc([N+](=O)[O-])cn1,10%
3,COc1ccc(C(=O)C2CCCN(C(=O)COc3ccc(C(C)=O)cc3)C2)cc1F (stereo not given),57.4% (active)
4,COc1ccc(C2CC2/C(C)=N/OC(=O)c2ccc(F)cc2)cc1 (stereo not given),73.5% (active)
5,Cc1ccccc1CNC(=O)Cc1cccs1,2%
6,COCCN=C1Sc2nc3ccc(C)cc3cc2CN1Cc1ccco1,-63.1%
7,CCC/C(O)=C1\C(=O)CC(c2ccccc2)CC1=NC(C)C(=O)O (stereo not given),-5.7%
8,Cc1c(OCC(F)(F)F)ccnc1CS(=O)c1nc2ccccc2[nH]1 (stereo not given),30.6% and 46.2%
9,CC(=O)c1ccc(Nc2cc(C)nc3ccc(C)cc23)cc1,11.3%
10,Cc1cccc(CSc2nc(N)c(C#N)c(-c3cccs3)c2C#N)c1,6.6%
11,O=C(NCC(=O)N(Cc1cccs1)C(C(=O)NC1CCCCC1)c1ccco1)c1ccco1 (stereo not given),11%
12,CC1CCc2c(sc(NC(=O)CCCn3cnc([N+](=O)[O-])n3)c2C(N)=O)C1 (stereo not given),1.2%
13,Nc1nc(NC(=O)/C=C\C(=O)O)nn1-c1ccccc1,-12.4%
14,CCOC(=O)C1=C(C)Nc2ccccc2N=C1NC(=O)/C=C/c1ccc(OC)cc1OC,19.3%
15,NC(CO)C(=O)NNCc1ccc(O)c(O)c1O (stereo not given),78% (active)
16,Cc1ccc(-n2c(SCC(=O)N(C)C3CCS(=O)(=O)C3)nc3ccccc3c2=O)cc1 (stereo not given),-4.5%
17,COC(=O)c1sc(=S)n(-c2cccc(Cl)c2)c1N,75.9% (active)
18,Brc1ccc(-c2nnc3sc(CN4CCC5(CC4)OCCO5)cn23)cc1,7.3%
19,c1cc(-c2ccncc2)ccn1,-8.5%
20,Cc1sc(NC(=O)COc2ccccc2)c(C#N)c1C,58.3% (active)
21,CCN(CC)c1ccc(C2C(C(=O)OCCOC(C)C)=C(C)NC3=C2C(=O)CCC3)cc1 (stereo not given),6.2%
22,C/C(CC1CC(C)OC1=O)=N\NC(N)=S (stereo not given),17.6%
23,OC(COCC1COc2ccccc2O1)CN1CCN(c2ccccc2)CC1 (stereo not given),1.8%
24,COC(=O)c1cc(O)c(O)c(O)c1,34%
25,COc1cc(C(=O)O/N=C2/C=CC(=O)C(C)=C2C)cc(OC)c1OC,35.6%

row,Structure (SMILES),inhibition
1,CCn1c(NCc2ccccn2)nc2c1c(=O)n(C)c(=O)n2C,-0.4%
2,COCCN=c1scc(-c2cccs2)n1/N=C/c1ccc(O)c(O)c1O,68.4% (active)
3,Cc1nc(-c2ccc(O)c(O)c2)cs1,47%
4,CC(=O)Nc1nc(NC(=O)/C=C/c2ccccc2)n(-c2ccccc2)n1,-31.3%
5,COc1ccc(C2c3c(oc4ccc(C)cc4c3=O)C(=O)N2c2cc(C)ccn2)cc1OC (stereo not given),30.5%
6,CC(C)(C)Cc1nnc(NC(=O)Cc2ccc([N+](=O)[O-])cc2)s1,-4.5%
7,CCn1c(=Nc2ccc(N3CCOCC3)cc2)ccc2ccccc21,6%
8,NC(=S)Nc1cccc2cnccc12,16.4%
9,O=c1[nH]n(-c2ccccc2)c(=O)c2ccccc12,6.7%
10,O=C(CSC1=Nc2ccccc2C2CC=NN12)Nc1ccc(F)cc1Cl (stereo not given),12.3%
11,COc1ccc(Nc2nc3ccc(OC)cc3s2)cc1,-0.9%
12,O=C(OC(C(=O)NCc1ccco1)C(OC(=O)c1ccccc1)C(=O)NCc1ccco1)c1ccccc1 (stereo not given),-6.4%
13,COc1ccc2c(c1)-c1nc(/N=C/c3ccc(O)cc3)sc1CC2,80.2% (active)
14,COc1ccc2c(C)c(Cc3ccccc3)c(=O)oc2c1OC,0.7%
15,O=C(CNS(=O)(=O)c1cccs1)Nc1ccc2c(c1)OCCO2,9.1%
16,COc1ccc(O)c(/C=N/n2c(-c3ccco3)csc2=Nc2cccnc2)c1,11.8%
17,Cc1ccc(NS(=O)(=O)c2ccccc2[N+](=O)[O-])cc1C,-10.7%
18,Cc1cccc(N=Cc2cc3c(cc2[N+](=O)[O-])OCO3)c1,49.7%
19,O=C(CCn1c(=O)sc2ccccc21)NCCC1=CCCCC1,3.6%
20,Cc1ccc(OCC(=O)Nc2ccc(-c3nc4ncccc4o3)cc2)c(C)c1,97.8% (active)
21,O=c1c(-c2ccc(O)cc2)coc2cc(OC3OC(CO)C(O)C(O)C3O)cc(O)c12 (stereo not given),-6.4%
22,CCOC(=O)/C(C(=O)Nc1ccccc1Cl)=C1/NC(C)(C)Cc2ccccc21,18.6%
23,Cc1nn(Cc2ccc(Cl)cc2)c(C)c1NC(=O)c1noc2c1CCCCC2,15.5%
24,CN(C(=S)Nc1ccc(Oc2ccccc2)cc1)c1ccc(O)cc1,64% (active)
25,COc1ccccc1OCCOCCOc1ccc(C)cc1Br,11.4%
